Measurements taken from ChEMBL document CHEMBL3988442, “University of Dundee, Small-Polar-MMV Screening Library” (2021).
The campaign covered roughly 48,000 compounds. About 13,000 (27%) showed an effect of 50% or more. The list shows a part of the results.

System: Wolbachia pipientis
Experiment: Anti-Wolbachia Cell-Based Screen
Format: functional
Design: scale not given: in the data most compounds retested in dose-response had high values
Details: 5 µM

Going from `O=C1C(N2CCOC3(CCCC3)C2)CCN1C1CC1` (stereo unspecified) to `CC(C)(C)C(=O)N1CCC(n2cc(C3(O)CCCC3)nn2)CC1`, the “Percent Effect” value falls from 15.83% to -19.86%.

First: Cc1nnc2n1CC(CNc1ncnc3ccccc13)CC2 (stereo unspecified)
Second: COc1cc(N2CCn3cc(CNc4ccccn4)nc3C2)ncn1
The “Percent Effect” value of the first is lower: -0.4612% for the first, 0.6158% for the second.

Compared with `CCN(CC)CCCN1CCC(NC(=O)OC(C)(C)C)CC1`, `Cc1cc(C)n(CCCN(CCN2CCOCC2)Cc2ccco2)n1` is higher in “Percent Effect” value: 13.41% for the first, 110.7% for the second.

Compared with `Cc1cc(C)n(CCN2CCN(C(=O)c3ccccc3Br)CC2)n1`, `Cc1cc(C)n(Cc2cccc(C(=O)NCCN3CCOCC3)c2)n1` is lower in “Percent Effect” value: 0.6022% for the first, -2.99% for the second.

First: CN(C)CCN1CCc2ncc(CN(C)Cc3ccco3)n2CC1
Second: CSCCCN(CCN1CCOCC1)Cc1ccco1
The “Percent Effect” value of the first is lower: 24.09% for the first, 114.6% for the second.

Compared with `Cl.Cl.O[C@@H]1C[C@@](CNCc2cccc(Cl)c2)(COc2cccnc2)C[C@@H]1O`, `Cc1cccc(CN2CCCC(O)(CNCc3ncccc3C)C2=O)c1` (stereo unspecified) is higher in “Percent Effect” value: -8.733% for the first, 4.315% for the second.

First: Cc1ccc(N2CC[C@H]3CN(C(=O)c4ccn(C)n4)C[C@H]3C2)nn1.O=C(O)C(F)(F)F
Second: COc1ncccc1CN1C[C@H]2CCN(c3ccc(C)nn3)C[C@H]2C1.O=C(O)C(F)(F)F
The “Percent Effect” value of the first is lower: -19.75% for the first, 107.5% for the second.

Going from `COc1ncccc1CN1C[C@H]2C[C@@H](C(=O)NCC3CC3)N(C)[C@H]2C1.O=C(O)C(F)(F)F.O=C(O)C(F)(F)F.O=C(O)C(F)(F)F` to `COc1ncccc1CN1C[C@@H]2C[C@@H](C(=O)NCC3CC3)N(C)[C@@H]2C1`, the “Percent Effect” value falls from 107.4% to 96.26%.

Going from `COc1ncccc1CN1Cc2nnn(C)c2C(COCC2CC2)C1.O=C(O)C(F)(F)F.O=C(O)C(F)(F)F` (stereo unspecified) to `CCOCC1CN(Cc2cccnc2OC)Cc2cnn(C)c21.O=C(O)C(F)(F)F.O=C(O)C(F)(F)F.O=C(O)C(F)(F)F` (stereo unspecified), the “Percent Effect” value rises from -15.9% to 2.379%.

Compared with `COc1ncccc1CN1CCC2(CCCN2S(C)(=O)=O)CC1.O=C(O)C(F)(F)F.O=C(O)C(F)(F)F`, `COc1ncccc1CN1CC[C@@]2(O)CCN(C(=O)C3CCC3)C[C@H]2C1` is higher in “Percent Effect” value: 2.287% for the first, 6.817% for the second.

Compared with `COc1ncccc1CNC(=O)N1CCC(CNC(C)=O)CC1`, `COc1ccc(Br)c(C(=O)NCC2CCN(C(=O)c3ccoc3)CC2)c1` is lower in “Percent Effect” value: 18.77% for the first, -6.269% for the second.

Going from `CN(Cc1cccnc1)CC1CC12CCN(c1nncs1)CC2.O=C(O)C(F)(F)F.O=C(O)C(F)(F)F.O=C(O)C(F)(F)F` (stereo unspecified) to `Cc1noc(C)c1CN1CCC2(COCc3cnc(N(C)C)nc32)C1.O=C(O)C(F)(F)F` (stereo unspecified), the “Percent Effect” value falls from 10.12% to -6.223%.

First: COc1ccc(-c2noc(Cn3cnc(C)c3)n2)c(OC)c1OC
Second: Cc1ccc(-c2noc([C@@H]3Cc4nc[nH]c4CN3)n2)cc1
The “Percent Effect” value of the first is higher: 10.58% for the first, 1.545% for the second.

Going from `CSCC(=O)Nc1nccn1Cc1ccc(Br)cc1` to `O=C(CCc1ccco1)Nc1ccc(Br)cn1`, the “Percent Effect” value rises from -2.171% to -1.221%.

First: O=C1N(c2ccccc2)Cc2n[nH]c(=O)n21
Second: O=C(NCCCN1CCOCC1)c1cc(-c2ccccc2)[nH]n1
The “Percent Effect” value of the first is lower: -1.221% for the first, 93.89% for the second.

Compared with `COc1cc(C(=O)N2CC(Oc3ccccc3Cl)C2)ccn1`, `O=C(NCCCN1CCOCC1)c1ccnc(OCc2ccccc2)c1` is higher in “Percent Effect” value: -4.351% for the first, 13.78% for the second.

Compared with `CN(C)C(=O)N1CCCn2nc(CNC(=O)CCc3cccs3)cc2C1`, `CN(C)C(=O)N1CCCn2nc(CNC(=O)CCc3ccsc3)cc2C1` is lower in “Percent Effect” value: 2.264% for the first, -5.491% for the second.

Compared with `CN(C)C(=O)N1CCn2nc(CNC(=O)CCC(F)(F)F)cc2C1`, `CN(C)C(=O)N1CCn2nc(CNC(=O)CCc3ccccn3)cc2C1` is higher in “Percent Effect” value: -4.672% for the first, 5.444% for the second.

First: COCCOC(=O)N1CCn2nc(CN(C)Cc3nccs3)cc2C1
Second: CN(Cc1cc2n(n1)CCCN(C(=O)N1CCCC1)C2)Cc1nccs1
The “Percent Effect” value of the first is lower: 91.56% for the first, 94.61% for the second.

Compared with `CCn1c(CC2CCN(C(=O)C3CNCCO3)CC2)nn(C)c1=O` (stereo unspecified), `O=C(C1CCCCC1)N1CCC(n2nc(-c3ccco3)ccc2=O)CC1` is higher in “Percent Effect” value: -6.283% for the first, 79.69% for the second.

First: CC(C)(CCS(C)(=O)=O)CNc1ccc2ccc(F)cc2n1
Second: Cn1c(-c2ccccc2Cl)nc2cc(C(=O)NCCS(C)(=O)=O)cnc21
The “Percent Effect” value of the first is lower: 0.04358% for the first, 0.8241% for the second.

Going from `O=C(c1cccs1)N1CCC(Cn2nc(-c3ccco3)ccc2=O)CC1` to `O=C(c1cccs1)N1CCC(n2nc(-c3ccco3)ccc2=O)CC1`, the “Percent Effect” value rises from -6.925% to -4.214%.

Going from `O=C(c1ccco1)N1CCC(n2nc(-c3cccs3)ccc2=O)CC1` to `O=C(c1ccco1)N1CCC(n2nc(-c3ccco3)ccc2=O)CC1`, the “Percent Effect” value rises from 64.54% to 74.86%.

Going from `Cc1oc(-c2ccco2)nc1CC(=O)N1CCC(C(O)C(F)(F)F)CC1` (stereo unspecified) to `Cc1oc(-c2ccco2)nc1CC(=O)N1CCC(CCO)C1` (stereo unspecified), the “Percent Effect” value rises from 3.492% to 7.972%.

First: O=C(c1ccco1)N1CCC(n2cc(-c3ccsc3)nn2)CC1
Second: O=C(Cc1ccsc1)N1CCC(n2nc(-c3ccco3)ccc2=O)CC1
The “Percent Effect” value of the first is higher: 0.1659% for the first, -9.761% for the second.

Going from `CC(=O)c1c(F)cccc1NC1CCN(C(=O)C2CCCCC2)CC1` to `O=C(NCCN1CCCCCC1)c1cccc(Cl)c1Cl`, the “Percent Effect” value falls from 1.543% to -3.616%.

Compared with `O=C(c1csc(-c2ccco2)n1)N1CCN2CCCCC2C1` (stereo unspecified), `CC(C)C(=O)N1CCC(n2nc(-c3ccco3)ccc2=O)CC1` is higher in “Percent Effect” value: -12.72% for the first, 101.9% for the second.

Going from `CC(C)(C)C(=O)N1CCC(n2nc(-c3ccco3)ccc2=O)CC1` to `O=C(NCCCN1CCOCC1)c1cc(-c2ccco2)[nH]n1`, the “Percent Effect” value falls from 101.2% to 0.6677%.

First: CCn1nc(C)c(CNC(=O)C2COc3ccccc3C2)c1C (stereo unspecified)
Second: CNS(=O)(=O)c1cc(C(=O)NC2COc3ccccc3C2)ccc1OC (stereo unspecified)
The “Percent Effect” value of the first is lower: -10.56% for the first, -1.094% for the second.

Compared with `CCC(C)N(Cc1ccncc1)Cc1ccc(-n2cccn2)cc1` (stereo unspecified), `CN(C)Cc1cccc(-c2cccnc2C(=O)NCc2ccccn2)c1` is higher in “Percent Effect” value: -9.551% for the first, 107.8% for the second.

First: CC(NC(=O)NCCCOC1CCCCC1)c1nncn1C (stereo unspecified)
Second: Cn1ccnc1-c1cccc(NC(=O)NCCCN2CCOCC2)c1
The “Percent Effect” value of the first is higher: 12.39% for the first, 9.655% for the second.

Going from `OCC(O)CSCc1cn(-c2ccc(F)c(Cl)c2)nn1` (stereo unspecified) to `CCN(Cc1cccc(C(=O)Nc2cn(C)nn2)c1)[C@H]1COC[C@@H]1O`, the “Percent Effect” value rises from 1.714% to 20.02%.

Going from `Cc1csc(C2(NCc3nc(-c4ccco4)oc3C)CCCC2)n1` to `Cc1cc(CNC(=O)CCN2CCN(c3ccccn3)CC2)c(C)o1`, the “Percent Effect” value falls from 21.68% to -14.14%.

Going from `Cc1ccc(C(=O)NCC2Cc3ccccc3O2)cc1S(C)(=O)=O` (stereo unspecified) to `Cc1ccc(C(=O)NC2CCOc3ccccc32)cc1S(C)(=O)=O` (stereo unspecified), the “Percent Effect” value rises from -52.49% to 118%.

Going from `CNS(=O)(=O)c1cc(C(=O)NC2COc3ccccc32)cc(C)c1C` (stereo unspecified) to `CN(C)c1nc(CNC(=O)NC2COc3ccccc32)cs1` (stereo unspecified), the “Percent Effect” value falls from 105.8% to -3.429%.

Going from `Cc1nnc(NC(=O)NC2CCOc3ccccc32)s1` (stereo unspecified) to `Cc1oc(C)c(C(=O)NCc2ccccn2)c1C`, the “Percent Effect” value falls from 11.11% to -10.25%.

First: COc1ccc(C(O)CN2CC(n3cc(C)cn3)C2)cc1 (stereo unspecified)
Second: Cc1ccc(CNC(=O)CCN2CCN(c3ccccn3)CC2)n1C
The “Percent Effect” value of the first is lower: -26.31% for the first, 5.614% for the second.

First: NCc1cccc(-c2cccnc2C(=O)NCCN2CCCC2)c1
Second: NCc1cccc(-c2cccnc2C(=O)NCCN2CCOCC2)c1
The “Percent Effect” value of the first is lower: 177.6% for the first, 178.8% for the second.

Going from `COc1cc(CN(C)C(=O)NCc2ccccn2)ccc1SC` to `O=C(NCCCn1ccnc1)Nc1ccn(CCc2ccccn2)n1`, the “Percent Effect” value rises from -14.77% to -2.122%.

Compared with `NCc1cccc(-c2cccnc2C(=O)NCCCN2CCOCC2)c1`, `O=C(NCCCN1CCOCC1)c1ccc(-c2ccccc2)[nH]c1=O` is lower in “Percent Effect” value: 156.6% for the first, -4.893% for the second.

Compared with `O=C(NCCN1CCCCC1)c1cccc(Cl)c1Cl`, `O=C(NCCN1CCOCC1)c1cc(-c2ccccc2Cl)[nH]n1` is higher in “Percent Effect” value: -2.651% for the first, 0.5934% for the second.

First: CC(CC#N)NC(=O)c1cc(Br)c2c(c1)OCCO2 (stereo unspecified)
Second: Cc1nc(N(C)C)nc2c1COCC21CCN(C(=O)NC(C)C)C1 (stereo unspecified)
The “Percent Effect” value of the first is lower: 3.147% for the first, 14.65% for the second.

Compared with `Cc1ccc(C(=O)N2CCC(C(F)(F)F)CC2)cc1N1CCNC1=O`, `Cc1nc(N2CCOCC2)nc2c1COCC21CCN(CC2CC2)C1.O=C(O)C(F)(F)F` (stereo unspecified) is lower in “Percent Effect” value: 18.95% for the first, 1.071% for the second.

Going from `O=C(O)C(F)(F)F.O=C1CCCN1CC1CN(CC2CCOCC2)Cc2nccn2C1` (stereo unspecified) to `COCCN1CCC2(COCc3c(C)nc(N4CCOCC4)nc32)C1.O=C(O)C(F)(F)F` (stereo unspecified), the “Percent Effect” value rises from -5.52% to 8.185%.

Going from `CCCn1cnnc1CNCc1c[nH]nc1-c1ccc(F)cc1` to `Cc1ncsc1CNC(=O)CCN1CCN(c2ccccn2)CC1`, the “Percent Effect” value falls from -2.592% to -8.127%.

Going from `c1cncc(-c2nnc(C3(c4ccc5c(c4)OCO5)CCOCC3)o2)c1` to `Cn1ccnc1-c1cccc(NC(=O)NCCN2CCOCC2)c1`, the “Percent Effect” value rises from 0.6275% to 1.066%.

Going from `Cc1csc(N2CCN(C(=O)CCNc3ncccn3)CC2)n1` to `CC(C)OCCC(=O)NCCC(=O)N1CCN(c2ccccn2)CC1`, the “Percent Effect” value rises from -3.8% to 105.6%.

First: CC(C)COCCC(=O)NCCC(=O)N1CCN(c2ccccn2)CC1
Second: CC(=O)NCC(=O)N1CCC2(COCc3c(C)nc(N(C)C)nc32)C1 (stereo unspecified)
The “Percent Effect” value of the first is higher: 140.4% for the first, 108.4% for the second.

First: Cc1nc(N2CCOCC2)nc2c1COCC21CCN(CC(C)C)C1 (stereo unspecified)
Second: Cc1nc(N(C)C)nc2c1COCC21CCN(C(=O)NCC(C)C)C1 (stereo unspecified)
The “Percent Effect” value of the first is lower: 0.306% for the first, 114.7% for the second.

Compared with `Cc1nc(N(C)C)nc2c1COCC21CCN(C(=O)C2CC2)C1` (stereo unspecified), `CCC(=O)N1CCC2(COCc3c(C)nc(N(C)C)nc32)C1` (stereo unspecified) is lower in “Percent Effect” value: 112% for the first, 5.169% for the second.

With `COCC(=O)N1CCC2(COCc3c(C)nc(N(C)C)nc32)C1` (stereo unspecified) the “Percent Effect” value was 100.6%.
